Most compounds without a hit are left out; they make up all but 2% or so of the library.
GSTO1 inh = blocks human GSTO1 in RBBP9 counter-screen | P78417 | recombinant GSTO1, activity-based probe fluorescence polarization | inhibition, % at 5.96 µM | actives 1.1% (n = 300,000);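 active = inhibition above the campaign mean inhibition plus 3 SD, cut at about 35% in these data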;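 note: 0% = GSTO1-1 with DMSO and 100% = wells lacking GSTO1-1 enzyme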
PME-1 primary = PME-1 (human) inhibition | Q9Y570 | recombinant PME-1, FP-Rh probe fluorescence polarization | inhibition, % at 5.9 µM | actives 0.53% (n = 320,000);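 active = inhibition above the campaign mean of all compounds plus 3 SD, cut at about 26% in these data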;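 note: competitive labeling of PME-1 active site by serine hydrolase directed probe; 0% = PME-1 with DMSO and 100% = wells lacking PME-1 enzyme; inhibitors block probe labeling so polarization falls and inhibition rises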
PREPL inhibitor = human PREPL enzyme inhibition; Q4J6C6; recombinant PREPL, fluorescence polarization activity-based probe; inhibition, % at 5.96 µM; actives 0.68% (n = 320,000); AID 2751; in the data active = inhibition above about 43%;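 note: 0% = enzyme with DMSO and 100% = wells lacking enzyme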
LYPLA1 counter = LYPLA1 (human) inhibition in PME1 counter-screen | O75608 | AID 2174 | recombinant LYPLA1, FP-Rh probe fluorescence polarization | actives 0.16% (n = 320,000) | inhibition, % at 5.9 µM;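 active = inhibition above the mean of all tested compounds plus 3 SD, set per campaign, cut at about 14% in these data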;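 note: inhibitors block serine hydrolase probe labeling of LYPLA1 so polarization falls; 0% = enzyme with DMSO and 100% = wells lacking LYPLA1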
Target sequence (O75608 whole entry, looked up): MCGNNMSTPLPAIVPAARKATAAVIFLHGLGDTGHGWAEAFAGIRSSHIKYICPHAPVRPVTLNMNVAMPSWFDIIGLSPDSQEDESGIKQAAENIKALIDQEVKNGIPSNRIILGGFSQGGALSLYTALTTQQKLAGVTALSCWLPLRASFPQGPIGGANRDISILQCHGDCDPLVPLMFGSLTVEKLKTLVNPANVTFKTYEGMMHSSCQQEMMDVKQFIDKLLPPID
LYPLA2 inh = counter-screen for PME1 inhibitors: inhibitors of human LYPLA2 | actives 0.38% (n = 320,000) | O95372 | AID 2177 | inhibition, % at 5.9 µM | recombinant LYPLA2, FP-Rh probe fluorescence polarization;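 active = inhibition above the screen-wide mean plus 3 SD, limit set per campaign, cut at about 26% in these data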;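 note: 0% = LYPLA2 with DMSO and 100% = wells lacking LYPLA2 enzyme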
Target sequence (O95372 whole entry, looked up): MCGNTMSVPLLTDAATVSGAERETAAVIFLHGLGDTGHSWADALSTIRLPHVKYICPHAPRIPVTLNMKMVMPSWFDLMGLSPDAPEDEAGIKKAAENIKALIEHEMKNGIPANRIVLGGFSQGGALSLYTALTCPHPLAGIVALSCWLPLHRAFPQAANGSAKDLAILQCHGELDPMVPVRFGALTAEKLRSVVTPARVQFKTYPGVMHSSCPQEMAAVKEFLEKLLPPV
Fam108B inh = blocks mouse Fam108B hydrolase in RBBP9 counter-screen. recombinant Fam108B, FP-Rh probe fluorescence polarization. actives 0.33% (n = 300,000). inhibition, % at 9.51 µM;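 active = inhibition above the screen mean inhibition plus 3 SD, computed separately per campaign, cut at about 18% in these data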;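 note: inhibitors lower polarization as less probe binds the enzyme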
LYPLA2 confirm = LYPLA2 (human) inhibition, confirmation counter-screen; shares compounds with LYPLA2 inh; recombinant LYPLA2, FP-Rh probe fluorescence polarization; inhibition, % at 5.9 µM; actives 72% (n = 1,100); AID 2232;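 active = mean inhibition across replicates above the hit cutoff set in the primary screen, cut at about 26% in these data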;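 note: blocked labeling of the enzyme by serine hydrolase FP-Rh probe lowers polarization; 0% = enzyme with DMSO and 100% = wells lacking LYPLA2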
LYPLA2 ABPP = blocks human acyl-protein thioesterase 2 in gel ABPP; shares compounds with LYPLA2 inh; rhLYPLA2 in mouse brain proteome, gel ABPP FP-Rh; inhibition, % at 20 µM; actives 30% (n = 150);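 active = inhibition of LYPLA2 enzyme probe labeling above about 50%, limit read from the data; inactive = inhibition below that limit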;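 note: loss of FP-Rh probe labeling of the LYPLA2 gel band measured as band density; 0% = DMSO only control band and 100% = blank gel background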
Active calls of the source: *; nt = no result given.

SMILES	GSTO1 inh	PME-1 primary	PREPL inhibitor	LYPLA1 counter	LYPLA2 inh	Fam108B inh	LYPLA2 confirm	others
CC(C)(C)C(=O)Nc1ccc(C(=O)Nc2cccc(Oc3ccc(C(=O)O)c(C(=O)O)c3)c2)cc1	-3	-8	0	2	31*	-3	21
CCC(C)Oc1ccc(/C=C/c2[nH]c(=O)[nH]c(=O)c2[N+](=O)[O-])cc1OC (centres undefined)	2	-6	16	4	-3	2	nt
COc1ccc(-c2noc(C(=O)NCc3ccc(F)cc3)n2)cc1OC	-15	-1	-3	-9	-8	-1	nt
CCOC(=O)c1ccccc1-n1c(C)cc(C2N=C(N)Nc3nc4ccccc4n32)c1C (centres undefined)	-3	-143	-9	9	71*	5	77*
Cc1cc(N(C)N)nc(NC(=O)NS(=O)(=O)c2ccccc2Cl)n1	-2	-4	-2	1	-3	-1	nt
CC(C)(C)C(=O)Nc1ccc(C(=O)COC(=O)c2ccccn2)cc1	nt	nt	2	nt	nt	nt	nt
Cc1ncc([N+](=O)[O-])n1CC(=O)Nc1ccc(Cl)cc1	0	1	10	-1	47*	-3	51*	LYPLA2 ABPP=34
Cc1cc(NS(=O)(=O)c2ccc(C(C)C)cc2)no1	-7	0	9	1	-9	-1	nt
CC1(CCC(=O)N2CCCC(N3CCN(c4cccc(C(F)(F)F)c4)CC3)C2)CC1 (centres undefined)	-4	-2	23	0	32*	0	31*
O=C(NNC(=O)c1cc2ccccc2oc1=O)c1ccccc1[N+](=O)[O-]	-1	3	6	5	27*	-2	2
COc1ccc2[nH]c3c(N4CC(C)OC(C)C4)ncnc3c2c1 (centres undefined)	-1	-8	-1	3	2	2	nt
CCOC(=O)C1=C(N)Oc2cc(O)ccc2C1c1ccc(C)cc1 (centres undefined)	5	-1	3	-1	-5	-5	nt
O=C(Nc1cc(S(=O)(=O)N2CCCCC2)ccc1N1CCOCC1)c1cc(=O)[nH]c2ccccc12	2	3	0	-2	32*	1	27*
Cc1cc(C(=O)N2CCN(c3ccc([N+](=O)[O-])cc3)CC2)c(C)o1	0	1	27	6	6	-1	nt
CCOc1ccc(/C=N/N2C(=O)C(CC(=O)Nc3ccc(F)cc3F)SC2=NC)cc1OC (centres undefined)	5	0	5	-2	-8	-5	nt
CCCCCCOc1ccc(NC(=O)CC2C(=O)N(CC)C(=S)N2Cc2ccco2)cc1 (centres undefined)	-7	-13	10	-15	-10	-2	nt
Cc1cc(Br)ccc1NC(=O)CN(C)C(=O)CSCc1ccccc1	-10	-8	6	-5	-6	-2	nt
N#Cc1ccc(OCC(=O)N2CCN(c3ccc(C(F)(F)F)cn3)CC2)cc1	nt	4	-8	4	64*	nt	32*
O=C(C1=C[C@H](c2ccc3c(c2)OCO3)C[C@H](OCCCCO)O1)N1CCN(Cc2ccccc2)CC1	7	5	27	-2	-4	-3	nt
CNC(=O)c1nc(C)c(C2(C)CC(c3cccc([N+](=O)[O-])c3)=NO2)s1 (centres undefined)	-2	2	2	2	26*	3	29*
O=[N+]([O-])c1ccc(Sc2ccccc2Cl)nc1	6	-1	15	4	45*	3	48*
Cc1c(C(=O)Nc2nc(-c3ccccn3)cs2)oc2ccccc12	nt	-20	4	-12	-10	nt	nt
Cc1ccc(-n2c(SCC(=O)Nc3cccc(S(=O)(=O)NC4=NCCCCC4)c3)nc3ccccc3c2=O)cc1C	-27	-21	-1	-14	-28	-17	nt
COC(=O)c1ccc(CNC(=O)c2cc(COc3cncc(Cl)c3)on2)cc1	5	7	-3	1	35*	1	35*
C=CCN1c2ccccc2C(=O)CS1(=O)=O	nt	1	-2	1	-5	nt	nt
SMILES	GSTO1 inh	PME-1 primary	PREPL inhibitor	LYPLA1 counter	LYPLA2 inh	Fam108B inh	LYPLA2 confirm	others
Cc1nc([N+](=O)[O-])cn1CC(=O)Nc1ccc(F)c(Cl)c1	7	-6	-21	-1	45*	1	59*	LYPLA2 ABPP=70*
COc1ccc(F)cc1S(=O)(=O)NCc1cc(=O)n(C)c(=O)n1C	5	-3	13	-1	9	2	nt
O=C(c1ccc(Cl)cc1)N1CCC(O)(CSc2ccc(Cl)cc2)CC1	12	-4	-8	2	33*	-1	29*
CCn1cnc2sc(C(=O)Oc3cccc(C)c3)c(C)c2c1=O	3	-3	21	-4	28*	5	36*
CCOc1ccc(C(=O)N/N=C(/C)C2C(=O)c3ccccc3C2=O)cc1	14	-3	1	0	-2	3	nt
COc1ccc2[nH]c(C)c(C(=O)CN3CCN(C(=O)c4ccco4)CC3)c2c1	-8	4	13	-5	-2	-1	nt
N#Cc1ccccc1S(=O)(=O)N1CCN(C(=O)c2cn(-c3ccccc3)nc2-c2cccnc2)CC1	nt	-2	-2	-3	7	nt	nt
CSc1nc(Cl)cc(N2CCOCC2)n1	-2	-1	-5	-2	1	-1	nt
Cc1ccc(NC(=O)Cn2c([N+](=O)[O-])cnc2C)cc1Cl	-4	5	23	-2	57*	1	51*	LYPLA2 ABPP=67*
CN(Cc1nc(-c2ccc(Cl)cc2)no1)C(=O)c1ccc2c(c1)OCO2	4	4	7	13	34*	1	34*
CC(C)CC(=O)Nc1ccc(C(=O)Cn2nc(C(=O)O)c3ccccc3c2=O)cc1	11	-10	1	0	44*	-14	39*
COc1ccc(N2CCN(C(=O)c3cc4cc(Cl)ccc4[nH]3)CC2)cc1	7	0	28	5	37*	8	50*
COc1ccccc1NC(=O)CSc1nc2nccnc2c(=O)n1Cc1cccs1	11	11	-1	-3	27*	4	-4
NC(=O)c1cc([N+](=O)[O-])ccc1Nc1ccccc1	4	7	-4	-1	39*	2	32*
CSc1ccc(C(=O)C2CCCN(C(=O)c3cc4cc(F)ccc4[nH]3)C2)cc1 (centres undefined)	-5	-3	-13	13	36*	-4	41*

Screening results deposited in PubChem BioAssay by The Scripps Research Institute Molecular Screening Center.
